Dicer inh: blocks human Dicer maturation of pre-miR-21; Q9UPY3; cat-ELCCA pre-miR-21 Dicer processing, chemiluminescence; stronger effect = higher value; z-score at 25 µM; 47,000 tested, 6% active; AID 1347074; in the data active = z-score above about 3, passing the limit was not always enough;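 also: higher signal means more uncleaved substrate so more Dicer inhibition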
Target sequence (Q9UPY3 whole entry, looked up): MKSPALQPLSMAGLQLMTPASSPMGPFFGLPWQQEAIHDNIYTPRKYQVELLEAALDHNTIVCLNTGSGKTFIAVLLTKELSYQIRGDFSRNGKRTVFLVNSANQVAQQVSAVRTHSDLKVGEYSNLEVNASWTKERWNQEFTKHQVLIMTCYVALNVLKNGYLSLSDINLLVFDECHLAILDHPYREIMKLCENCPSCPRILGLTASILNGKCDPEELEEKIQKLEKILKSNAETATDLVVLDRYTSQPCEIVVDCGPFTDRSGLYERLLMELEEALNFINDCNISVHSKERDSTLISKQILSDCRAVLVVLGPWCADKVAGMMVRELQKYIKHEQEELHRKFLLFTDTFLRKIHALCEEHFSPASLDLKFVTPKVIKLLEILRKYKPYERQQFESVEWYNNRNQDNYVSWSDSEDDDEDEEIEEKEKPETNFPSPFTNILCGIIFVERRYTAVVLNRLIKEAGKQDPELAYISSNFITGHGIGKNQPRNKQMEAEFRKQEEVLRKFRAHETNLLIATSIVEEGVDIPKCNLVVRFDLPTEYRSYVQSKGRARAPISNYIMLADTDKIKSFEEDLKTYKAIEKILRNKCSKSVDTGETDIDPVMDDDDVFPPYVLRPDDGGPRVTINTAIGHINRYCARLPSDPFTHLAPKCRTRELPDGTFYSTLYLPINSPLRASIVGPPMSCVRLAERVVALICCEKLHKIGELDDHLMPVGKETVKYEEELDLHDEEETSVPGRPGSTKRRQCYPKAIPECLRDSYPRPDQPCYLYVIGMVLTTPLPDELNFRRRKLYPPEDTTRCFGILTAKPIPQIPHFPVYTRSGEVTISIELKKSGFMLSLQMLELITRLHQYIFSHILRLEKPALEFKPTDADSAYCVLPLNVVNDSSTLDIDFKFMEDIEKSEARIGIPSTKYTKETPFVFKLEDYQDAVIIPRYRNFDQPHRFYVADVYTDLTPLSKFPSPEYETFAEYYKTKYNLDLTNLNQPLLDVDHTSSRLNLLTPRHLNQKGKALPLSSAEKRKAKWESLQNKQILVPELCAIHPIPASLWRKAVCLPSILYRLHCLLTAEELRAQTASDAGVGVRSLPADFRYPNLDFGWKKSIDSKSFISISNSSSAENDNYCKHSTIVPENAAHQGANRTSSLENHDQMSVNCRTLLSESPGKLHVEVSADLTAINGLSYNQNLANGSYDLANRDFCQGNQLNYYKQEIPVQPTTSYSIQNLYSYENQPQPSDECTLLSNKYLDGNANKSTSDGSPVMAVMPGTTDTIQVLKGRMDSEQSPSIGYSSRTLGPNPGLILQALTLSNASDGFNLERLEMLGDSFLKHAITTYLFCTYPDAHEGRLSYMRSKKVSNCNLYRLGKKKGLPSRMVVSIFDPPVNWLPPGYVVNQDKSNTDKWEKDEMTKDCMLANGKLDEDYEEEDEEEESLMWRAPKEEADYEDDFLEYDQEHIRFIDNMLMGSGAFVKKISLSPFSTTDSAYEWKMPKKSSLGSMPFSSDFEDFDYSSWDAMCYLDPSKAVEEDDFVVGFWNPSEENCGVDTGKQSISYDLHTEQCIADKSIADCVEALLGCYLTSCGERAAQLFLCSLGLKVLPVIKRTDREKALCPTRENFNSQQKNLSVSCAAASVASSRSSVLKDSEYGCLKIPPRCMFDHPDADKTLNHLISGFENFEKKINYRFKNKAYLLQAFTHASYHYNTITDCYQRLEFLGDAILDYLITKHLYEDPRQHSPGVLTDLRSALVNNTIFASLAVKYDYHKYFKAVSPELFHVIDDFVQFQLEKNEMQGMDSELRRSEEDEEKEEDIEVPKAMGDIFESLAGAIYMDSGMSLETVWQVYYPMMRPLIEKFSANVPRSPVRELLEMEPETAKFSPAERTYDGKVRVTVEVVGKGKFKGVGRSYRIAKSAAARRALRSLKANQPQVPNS
Each line names hits and unclear results; the compound was inactive in the other large screens. Shown is part of a subset that was picked to be rich in hits.

CCCCCC(C)NC(=O)C1c2ccccc2Oc2ccccc21 (centres undefined)	none
CCc1ccc(Oc2ccc(C(F)(F)F)cc2[N+](=O)[O-])cc1C	none
CCCCOC(=O)C1=C(C)NC2=C(C(=O)CCC2)C1c1cc(OC)c(OC)cc1Br (centres undefined)	none
CSc1c(C#N)c(-c2ccccc2)nn1C	none
CCOC(=O)CSc1ccc(C(=O)N(Cc2ccc3c(c2)OCO3)c2ccc(F)cc2)cc1[N+](=O)[O-]	none
O=C(O)CC12OC3C4C5CC(C6C5C3C61)C42 (centres undefined)	none
Cc1ccc(C2Nn3c(C)nnc3SC2C(=O)Nc2ccc(Br)c(C)c2)cc1 (centres undefined)	none
CSc1ccc(/C=C/c2noc(-c3ccccc3O)n2)cc1	none
CCOC(=O)C1=C(C)NC2=C(C(=O)c3ccccc32)C1c1ccccc1 (centres undefined)	none
CC1=CCC2C(=O)N(c3ccc(C(=O)O)cc3)C(=O)C2C1 (centres undefined)	none
CCN(C(=S)Nc1ccc(C)cc1)c1ccccc1	none
CCOc1cc(C2Nc3c(C)cccc3-c3cc(C)nn32)ccc1O (centres undefined)	Dicer inh 3.6
Cc1ccc(-c2cn3c4ccccc4nc3n2CCCO)cc1	none
Cc1ccc(/C=N\Nc2nc3ccccc3nc2/C=C/c2cccs2)cc1	none
CCn1nc(C)cc1-c1n[nH]c(=S)o1	none
CC1CN(Cc2c(O)ccc3c2oc(=O)c2ccccc23)CC(C)O1 (centres undefined)	Dicer inh 3.09
Cc1ccc(-c2noc(/C=C/c3ccccc3Cl)n2)cc1	none
CN(C)c1ccc(-c2nc3n(n2)C(c2cccnc2)C2=C(CCCC2=O)N3)cc1 (centres undefined)	none
Nc1nccnc1C(=O)N/N=C/c1ccccc1F	none
Cc1nc(-c2ccc(C(F)(F)F)cc2)sc1Br	Dicer inh 17.9
CCOc1cc(-c2ccc(OC)cc2)cc(=O)c2c(C)oc(C)c12	none
COC(=O)C1CC2CC(CC(C(=O)OC)C23SCCS3)C1=O (centres undefined)	none
COc1ccccc1C1CCN(Cc2ccc3c(c2)CCC(C)(C)O3)CC1	none
COc1ccc(NC2=CC(=O)CC(C)(C)C2)c(OC)c1	none
Nc1ccc2nc(-c3ccc(O)cc3)sc2c1	Dicer inh 3.5
CCn1c(NCc2c(O)ccc3ccccc23)nc2ccccc21	none
Cc1ccc(Cl)cc1NCN1C(=O)CNC1=S	none
O=c1cc(CSc2nc3ccccc3s2)[nH]c2[nH]n(-c3ccccc3)c(=O)c12	none
O=C(Nc1cccc(Cl)c1)C1=CC(=O)N2CCCN=C2S1	none
COC(=O)c1sc(SC)c2c1CC(C)(C)CC2=O	none
Cc1ccc(O)c(C2=NN3C(C2)c2ccccc2OC3C(C)C)c1 (centres undefined)	none
CC(C)Oc1cc(O)c2c(=O)c(-c3ccc(O)cc3)coc2c1	none
O=C(Oc1ccc2ccccc2c1)c1ccccc1O	none
COc1ccc(C2CC(=O)C3=C(C2)Nc2ccccc2NC3c2cc(F)ccc2F)cc1OC (centres undefined)	none
CCOc1ccc(C2c3c(oc4ccccc4c3=O)C(=O)N2c2nnc(C)s2)cc1 (centres undefined)	none
O=C(NCc1ccc(F)cc1)c1nn2c(c1Cl)NC(c1ccco1)CC2C(F)(F)F (centres undefined)	Dicer inh 5.07
CC(=O)c1sc2nc(C)cc(C)c2c1N	none
CC(C)CNC(=O)C1CC(c2ccccc2)=NO1 (centres undefined)	Dicer inh 3.6
CC(=O)Oc1c(I)c(=O)n(C)c2ccccc12	none
CCOc1cc(C2c3c(oc4ccccc4c3=O)C(=O)N2c2ccc(C)cn2)ccc1O (centres undefined)	Dicer inh 4.7
COC(=O)c1ccc(S(=O)(=O)N(C)C)n1C	none
C#CCSc1nc(C)c2cc(C)ccc2n1	none
CSC(=NC#N)S/C=C/C(=O)c1ccc(Br)cc1	none
CSc1nc(-c2ccccc2)[nH]c(=O)n1	none
Cc1c(N=Cc2ccc(-c3ccccc3[N+](=O)[O-])o2)c(=O)n(-c2ccccc2)n1C	none
Cc1cc2n(n1)C(c1ccc(N3CCCC3)cc1)Nc1ccccc1-2 (centres undefined)	Dicer inh 4.5
COC(=O)c1ccc(S(=O)(=O)Nc2ccc(N3CCOCC3)cc2)n1C	Dicer inh 3.6
O=C1CC(c2cccs2)c2c(-c3ccccc3)nn(-c3ccccc3)c2N1 (centres undefined)	none
O=C(NNC1=NCCN1Cc1ccccc1)c1cccc(Cl)c1	none
CCOC(=O)c1ccc(N2C(=O)CSC2c2ccccc2)cc1 (centres undefined)	none
CCN(CC)c1c([N+](=O)[O-])c(=O)sc2ccccc12	none
CN(C)c1ccc(NC(=O)c2cc3sc4ccccc4c3s2)cc1	Dicer inh 6.47
Nc1nonc1-c1nc2ccccc2n1CC(=O)N1CCN(c2ccc(F)cc2)CC1	Dicer inh 3.4
Cc1nnc2n1NC(c1ccc(Cl)cc1)C(C(=O)NCC1CCCO1)S2 (centres undefined)	none
O=c1/c(=C/c2cccnc2)sc2nc(-c3ccccc3)c(-c3ccccc3)n12	none
CCOC(=O)Nc1c(C(=O)OCC)[nH]c2ccc(F)cc12	none
COc1ccc(Cl)cc1NS(=O)(=O)N(C)C	none
Cc1ccc(S(=O)(=O)Oc2ccc(/C=C3\NC(=O)NC3=O)cc2)cc1	none
CCOC(=O)c1cc(C)nc2ccc(Br)cc12	none
CC(C)(C)c1ccc(OCc2ccc(C(=O)O)o2)cc1	none
Cc1ccc(-n2c(-c3nn(-c4ccccc4)nc3C)n[nH]c2=S)cc1C	none
CN[C@@H]1C(O[C@H]2O[C@H](CO)[C@@H](N)[C@H](O)[C@H]2O)O[C@H]2C[C@@H](N)[C@@H](O[C@H]3[C@H](O)[C@@H](O)[C@H](N)C[C@@H]3N)OC2[C@@H]1O (some centres undefined)	none
CSc1ccc(C2Nc3c(C)cccc3-c3cc(C)nn32)cc1 (centres undefined)	Dicer inh 3.9
Cc1cc(NC(=O)C2Sc3nnc(C)n3NC2c2ccc(Cl)cc2)ccc1Br (centres undefined)	Dicer inh 3.7
CC(C)(C)NCC(O)Cn1c2ccccc2c2ccccc21 (centres undefined)	none
CC(=O)Nc1cc(N2CCOCC2)c(F)cc1[N+](=O)[O-]	none
COC(=O)c1cnn(-c2ccccc2)c1C=Nc1ccc(C)cc1	none
Cc1nc2c([nH]1)c(=O)n(C)c(=O)n2Cc1ccco1	none
CSC1=N/C(=C\c2ccc([N+](=O)[O-])s2)C(=O)N1CCOc1ccc(Cl)cc1	none
CNc1nc(C)c([N+](=O)[O-])c(C)c1C#N	none
O=c1c2ccccc2nc(-c2ccccc2)n1OCc1c(Cl)cccc1Cl	none
Cc1ccc(C2CC(=O)NC(SCC(=O)Nc3ccc(Br)cc3)=C2C#N)o1 (centres undefined)	none
CNC(=O)c1cnn(-c2c(Cl)cc(Cl)cc2Cl)c1C	none
Cc1ccc(CNCc2ccc3c(c2)OCO3)s1	none
O=[N+]([O-])c1ccc2c(c1)C(=NO)c1cc([N+](=O)[O-])ccc1-2	none
Cc1cc2n(n1)C(c1cc(Br)ccc1O)Nc1ccccc1-2 (centres undefined)	Dicer inh 4.6
Cc1cccc(C2Nc3cccc4cccc(c34)N2)c1	Dicer inh 3.57
COc1ccc(C(=O)c2oc3ccc(OC)cc3c2N)cc1	Dicer inh 4.2
c1ccc(CN2CCN(Cc3ccccn3)CC2)cc1	none
O=c1sc2ccccc2c(NCc2ccccc2)c1[N+](=O)[O-]	Dicer inh 4.4
O=c1[nH]nc(SCc2ccc(Cl)cc2Cl)n1-c1cccc(Cl)c1	none
Nc1nonc1C1=NS(=O)ON1 (centres undefined)	none
O=[N+]([O-])c1cc(C2SCCS2)ccc1SCc1ccco1	none
CC1(C)CC(=O)c2cc3c(N)c(C(=O)c4ccc(F)cc4)sc3nc2C1	none
CCOC(=O)C1=C(C)NC2=C(C(=O)CC(C)(C)C2)C1c1ccc(F)cc1 (centres undefined)	none

Assay outcomes from PubChem.
